# Compound activity (PubChem BioAssay)
# An excerpt weighted towards active compounds, which were near 3.5% of everything screened.
# GPR151 ag = activators of human GPR151, primary screen, cell-based, PathHunter beta-arrestin, luminescence; activation, % at 11.2 µM; AID 1508602, 2020; PathHunter beta-arrestin GPR151 cells; hit rate 1% among 650,000; in the data active = activation above about 4.9%
# TEAD-YAP block = TEAD-YAP interaction inhibition, primary screen, TEAD-YAP interaction inhibitor project, luminescence, HEK-TIYL cells. TEAD-Gal4/YAP UAS-luciferase luminescence. inhibition, % at 9.12 µM. hit rate 1.4% among 640,000. AID 1259422, 2018; in the data active = inhibition above about 32%
# MITF primary = MITF inhibitors, primary screen, biochemical, AlphaScreen, human. Microphthalmia-associated transcription factor (Homo sapiens), O75030. AlphaScreen MITF homodimerization, bead proximity signal. inhibition, % at 2.6 µM. hit rate 0.91% among 650,000; in the data active = inhibition above about 50%
# Target sequence (O75030 whole entry, looked up): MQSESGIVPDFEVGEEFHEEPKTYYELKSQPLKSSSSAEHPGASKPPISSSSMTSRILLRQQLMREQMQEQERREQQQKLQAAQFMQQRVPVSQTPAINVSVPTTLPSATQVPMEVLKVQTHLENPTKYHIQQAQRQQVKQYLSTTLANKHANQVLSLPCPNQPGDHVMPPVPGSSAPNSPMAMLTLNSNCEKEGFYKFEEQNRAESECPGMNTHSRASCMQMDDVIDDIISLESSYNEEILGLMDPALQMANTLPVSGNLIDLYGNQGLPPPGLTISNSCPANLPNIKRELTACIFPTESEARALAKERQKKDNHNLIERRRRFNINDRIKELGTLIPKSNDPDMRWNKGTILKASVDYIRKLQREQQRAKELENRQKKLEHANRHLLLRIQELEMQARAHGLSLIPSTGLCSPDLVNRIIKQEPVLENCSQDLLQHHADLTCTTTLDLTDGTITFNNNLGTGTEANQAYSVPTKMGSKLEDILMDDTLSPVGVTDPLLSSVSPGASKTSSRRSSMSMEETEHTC
# FBW7 act = FBW7 E3 ligase activators, primary screen, biochemical, AlphaScreen, human; F-box/WD repeat-containing protein 7 (Homo sapiens), Q969H0; AlphaScreen FBW7–phospho-cyclin E peptide binding, activator screen; normalized activity (activation), % at 26.1 µM; AID 1259310, 2017; hit rate 0.13% among 650,000; in the data active = normalized activity above about 1.9%;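 note: purified mutant Fbw7 with reduced substrate affinity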
# Hits are given with their value; . = inactive.
SMILES,GPR151 ag,TEAD-YAP block,MITF primary,FBW7 act
OCCC1CN(C2CCCCC2)CCN1Cc1ccc(F)c(F)c1 (stereo not drawn),.,.,.,.
COCCNC(=O)c1ccc(CS(=O)Cc2ccc(Cl)cc2)o1 (stereo not drawn),.,.,.,.
N#Cc1c(N2CCCCC2)nc(-c2ccco2)c2c1CCCC2,.,.,.,.
CCN(CC)C(=O)c1ccc2nc(NC(=O)c3cccs3)sc2c1,.,88,.,.
O=c1c(Oc2ccc(F)cc2)coc2c(O)c(O)ccc12,.,.,83,.
COCCNc1ccc2ncc(-c3ccc(O)c(OC)c3)n2n1,.,55,.,.
Cc1cnc(C(=O)NC(C)c2nc(-c3ccc(Cl)cc3)n[nH]2)cn1 (stereo not drawn),.,.,.,.
CCOC(=O)C1=C(CN2CCN(Cc3ccccc3)CC2)NC(=O)NC1c1ccc(C)cc1 (stereo not drawn),.,.,.,.
COc1ccc(C(=O)Nc2ncc(Cc3cccc(Cl)c3)s2)cc1OC,.,53,.,.
N#C/C(=C\c1cc2c(cc1[N+](=O)[O-])OCO2)C(=O)NCc1ccccc1,.,.,.,.
CC(C)(C)c1ccc(/C=N/NC(=O)C2COc3ccccc3O2)cc1 (stereo not drawn),.,35,.,.
COC(=O)Cc1c(C)c2c(OCC(=O)c3cccc([N+](=O)[O-])c3)cc(C)cc2oc1=O,.,.,.,.
COc1ccccc1OCCN1CCCCC1,.,.,.,.
Nc1ccc(-c2nc3cc(N)ccc3o2)c(O)c1,.,.,.,.
CC(C)N1CCc2c(sc(NC(=O)Cc3ccccc3)c2C(N)=O)C1,.,.,.,.
O=C(Nc1ccc([N+](=O)[O-])cc1)Nc1ccon1,.,62,.,.
COc1ccc(OC)c(NC(=O)c2cnc(N3CCN(c4ccccc4OC)CC3)c3ccccc23)c1,.,40,.,.
Cn1c(Nc2nc(NCc3nc4ccccc4[nH]3)c3ncn(C4CCCCC4)c3n2)nc2ccccc21,.,34,.,.
COc1cc(OC)cc(C2=NC3(CCCCC3)NC2=O)c1,.,.,.,2.1
CC(=O)Nc1ccc(Nc2nc(C)c([N+](=O)[O-])c(Nc3ccccc3)n2)cc1,.,.,.,.
Cc1ccc(C)n1-c1ccc(C(=O)NCC(=O)O)cc1,.,.,66,.
CC(=O)Nc1ccc(Nc2nc(Nc3ncccn3)nc3c2ncn3-c2ccsc2)cc1,.,49.8,.,.
O=C(NC1CC1)c1ccc(-c2nc(Nc3ccccc3)c3ncn(-c4ccsc4)c3n2)cc1,.,.,.,25
O=C(OCc1cc(=O)oc2cc(O)c(O)cc12)c1cc(Cl)ccc1[N+](=O)[O-],.,.,64,.
CC(=O)c1ccc(NC(=O)c2noc3c2CCC3)cc1,.,80,.,.
SMILES,GPR151 ag,TEAD-YAP block,MITF primary,FBW7 act
Cc1cc(C)nc(/N=C(\N)Nc2cccc(OCc3ccccc3)c2)n1,.,49.6,.,.
O=[N+]([O-])c1cccc(S(=O)(=O)N2CCc3ccccc3C2)c1,.,.,.,.
COc1cccc(-c2nc(-c3ccccn3)no2)c1,.,86,.,.
Cc1ccc(/C(O)=C2\C(=O)C(=O)N(Cc3cccnc3)C2c2ccc(F)cc2)cc1 (stereo not drawn),.,.,.,.
CCCCNc1ncnc2sc(C)cc12,.,36.9,.,.
CC(C)CNC(=O)c1cc(-c2ccc(O)cc2)on1,.,39,.,.
Cc1nc2ccccn2c1-c1csc(Nc2ccc(O)cc2)n1,.,.,.,.
CN(C(=O)c1ccccc1)c1ccccc1N,.,.,.,.
CCCCN1C(=O)S/C(=C/c2ccc(OC)cc2)C1=O,.,.,.,.
Cc1ccc(C(=O)Nc2ncc(Cc3cccc(Cl)c3)s2)cc1,.,.,.,.
CN(C)CCNc1ccnc2c(-c3cc4ccccc4o3)cnn12,.,67.6,.,.
C/C(=N/O)c1ccc(OCCCOc2ccc(/C(C)=N/O)cc2)cc1,.,.,.,.
CCC(C)(C)n1nnnc1C(c1ccc(O)cc1)N1CCc2ccccc2C1 (stereo not drawn),.,77,.,.
